According to doi:10.1101/2024.03.05.583629:

Target: pT7_6His-AlfaTag-HOXD13 (human, UniProt P35453 263-343)
Assay: PADIT-seq
Conditions: dsDNA, one strand shown

Chain of pT7_6His-AlfaTag-HOXD13 (P35453 263-343): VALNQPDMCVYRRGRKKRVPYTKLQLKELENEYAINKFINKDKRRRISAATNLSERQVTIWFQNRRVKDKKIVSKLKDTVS

Going from “CTCGAGGATATCAAGATCTGGCCTCGGCTTTTTACGGGGAACCTCTAGCTAGCCGACTCACTATAGGGATAATCGCCCTGAGCAAAGACC” to “CTCGAGGATATCAAGATCTGGCCTCGGCGGCTTAAAAGGAACCTCTAGCTAGCCGACTCACTATAGGGATAATCGCCCTGAGCAAAGACC”, the binding signal falls from 3.16 ± 0.0883 log2FC to -0.00793 ± 0.0839 log2FC.

Going from “CTCGAGGATATCAAGATCTGGCCTCGGCCCATTAAAAGGAACCTCTAGCTAGCCGACTCACTATAGGGATAATCGCCCTGAGCAAAGACC” to “CTCGAGGATATCAAGATCTGGCCTCGGCATTTTAGTTGGAACCTCTAGCTAGCCGACTCACTATAGGGATAATCGCCCTGAGCAAAGACC”, the binding signal falls from 2.92 ± 0.0908 log2FC to 0.276 ± 0.112 log2FC.

First: CTCGAGGATATCAAGATCTGGCCTCGGCGTTATAAAAGGAACCTCTAGCTAGCCGACTCACTATAGGGATAATCGCCCTGAGCAAAGACC
Second: CTCGAGGATATCAAGATCTGGCCTCGGCCTTCTAAAAGGAACCTCTAGCTAGCCGACTCACTATAGGGATAATCGCCCTGAGCAAAGACC
The binding signal of the first is higher: 2.4 ± 0.0697 log2FC for the first, 0.087 ± 0.127 log2FC for the second.

Going from “CTCGAGGATATCAAGATCTGGCCTCGGCGCTCTAAAAGGAACCTCTAGCTAGCCGACTCACTATAGGGATAATCGCCCTGAGCAAAGACC” to “CTCGAGGATATCAAGATCTGGCCTCGGCTGTTTAAAAGGAACCTCTAGCTAGCCGACTCACTATAGGGATAATCGCCCTGAGCAAAGACC”, the binding signal rises from 0.0795 ± 0.0859 log2FC to 1.97 ± 0.0666 log2FC.

Going from “CTCGAGGATATCAAGATCTGGCCTCGGCCAGTTAAAAGGAACCTCTAGCTAGCCGACTCACTATAGGGATAATCGCCCTGAGCAAAGACC” to “CTCGAGGATATCAAGATCTGGCCTCGGCCACTTAAAAGGAACCTCTAGCTAGCCGACTCACTATAGGGATAATCGCCCTGAGCAAAGACC”, the binding signal falls from 2 ± 0.0881 log2FC to 1.17 ± 0.0931 log2FC.

First: CTCGAGGATATCAAGATCTGGCCTCGGCTTTTTAATCGGAACCTCTAGCTAGCCGACTCACTATAGGGATAATCGCCCTGAGCAAAGACC
Second: CTCGAGGATATCAAGATCTGGCCTCGGCGATCCACGCGGAACCTCTAGCTAGCCGACTCACTATAGGGATAATCGCCCTGAGCAAAGACC
The binding signal of the first is higher: 1.1 ± 0.0911 log2FC for the first, -1.01 ± 0.105 log2FC for the second.

First: CTCGAGGATATCAAGATCTGGCCTCGGCCGTTTAAAAGGAACCTCTAGCTAGCCGACTCACTATAGGGATAATCGCCCTGAGCAAAGACC
Second: CTCGAGGATATCAAGATCTGGCCTCGGCTGCCTAAAAGGAACCTCTAGCTAGCCGACTCACTATAGGGATAATCGCCCTGAGCAAAGACC
The binding signal of the first is higher: 1.9 ± 0.069 log2FC for the first, -0.51 ± 0.109 log2FC for the second.

Going from “CTCGAGGATATCAAGATCTGGCCTCGGCCGCCCAGTTGGAACCTCTAGCTAGCCGACTCACTATAGGGATAATCGCCCTGAGCAAAGACC” to “CTCGAGGATATCAAGATCTGGCCTCGGCTAAGTAAAAGGAACCTCTAGCTAGCCGACTCACTATAGGGATAATCGCCCTGAGCAAAGACC”, the binding signal rises from -0.996 ± 0.138 log2FC to 0.166 ± 0.108 log2FC.

First: CTCGAGGATATCAAGATCTGGCCTCGGCTATCTAAAAGGAACCTCTAGCTAGCCGACTCACTATAGGGATAATCGCCCTGAGCAAAGACC
Second: CTCGAGGATATCAAGATCTGGCCTCGGCGTTTTATCAGGAACCTCTAGCTAGCCGACTCACTATAGGGATAATCGCCCTGAGCAAAGACC
The binding signal of the first is lower: -0.377 ± 0.118 log2FC for the first, 2.41 ± 0.0928 log2FC for the second.

Going from “CTCGAGGATATCAAGATCTGGCCTCGGCCTTTTATAAGGAACCTCTAGCTAGCCGACTCACTATAGGGATAATCGCCCTGAGCAAAGACC” to “CTCGAGGATATCAAGATCTGGCCTCGGCGTTTTAAAAGGAACCTCTAGCTAGCCGACTCACTATAGGGATAATCGCCCTGAGCAAAGACC”, the binding signal falls from 3.23 ± 0.0726 log2FC to 2.44 ± 0.0598 log2FC.

Going from “CTCGAGGATATCAAGATCTGGCCTCGGCATTTTAACGGGAACCTCTAGCTAGCCGACTCACTATAGGGATAATCGCCCTGAGCAAAGACC” to “CTCGAGGATATCAAGATCTGGCCTCGGCGGTATAAAAGGAACCTCTAGCTAGCCGACTCACTATAGGGATAATCGCCCTGAGCAAAGACC”, the binding signal falls from 1.87 ± 0.0803 log2FC to 1.44 ± 0.072 log2FC.

Compared with “CTCGAGGATATCAAGATCTGGCCTCGGCGGAATAAAAGGAACCTCTAGCTAGCCGACTCACTATAGGGATAATCGCCCTGAGCAAAGACC”, “CTCGAGGATATCAAGATCTGGCCTCGGCCGCCCATTTGGAACCTCTAGCTAGCCGACTCACTATAGGGATAATCGCCCTGAGCAAAGACC” is lower in binding signal: 0.87 ± 0.0838 log2FC for the first, -0.832 ± 0.113 log2FC for the second.

Going from “CTCGAGGATATCAAGATCTGGCCTCGGCCAATTAAAAGGAACCTCTAGCTAGCCGACTCACTATAGGGATAATCGCCCTGAGCAAAGACC” to “CTCGAGGATATCAAGATCTGGCCTCGGCGCGATAAAAGGAACCTCTAGCTAGCCGACTCACTATAGGGATAATCGCCCTGAGCAAAGACC”, the binding signal falls from 2.77 ± 0.0792 log2FC to 1.22 ± 0.0747 log2FC.

First: CTCGAGGATATCAAGATCTGGCCTCGGCCACGTAAAAGGAACCTCTAGCTAGCCGACTCACTATAGGGATAATCGCCCTGAGCAAAGACC
Second: CTCGAGGATATCAAGATCTGGCCTCGGCCTAATAAAAGGAACCTCTAGCTAGCCGACTCACTATAGGGATAATCGCCCTGAGCAAAGACC
The binding signal of the first is lower: 1.76 ± 0.0916 log2FC for the first, 3.06 ± 0.0911 log2FC for the second.

Compared with “CTCGAGGATATCAAGATCTGGCCTCGGCCGGGTAAAAGGAACCTCTAGCTAGCCGACTCACTATAGGGATAATCGCCCTGAGCAAAGACC”, “CTCGAGGATATCAAGATCTGGCCTCGGCCAGGTAAAAGGAACCTCTAGCTAGCCGACTCACTATAGGGATAATCGCCCTGAGCAAAGACC” is higher in binding signal: -0.304 ± 0.0906 log2FC for the first, 0.0831 ± 0.0976 log2FC for the second.

Compared with “CTCGAGGATATCAAGATCTGGCCTCGGCAAAGTAAAAGGAACCTCTAGCTAGCCGACTCACTATAGGGATAATCGCCCTGAGCAAAGACC”, “CTCGAGGATATCAAGATCTGGCCTCGGCCTTCCACGCGGAACCTCTAGCTAGCCGACTCACTATAGGGATAATCGCCCTGAGCAAAGACC” is lower in binding signal: 0.197 ± 0.0829 log2FC for the first, -1.1 ± 0.121 log2FC for the second.

First: CTCGAGGATATCAAGATCTGGCCTCGGCGACTTAAAAGGAACCTCTAGCTAGCCGACTCACTATAGGGATAATCGCCCTGAGCAAAGACC
Second: CTCGAGGATATCAAGATCTGGCCTCGGCCTTTTACGTGGAACCTCTAGCTAGCCGACTCACTATAGGGATAATCGCCCTGAGCAAAGACC
The binding signal of the first is lower: 0.297 ± 0.0744 log2FC for the first, 2.16 ± 0.0717 log2FC for the second.

Going from “CTCGAGGATATCAAGATCTGGCCTCGGCATTTTAGCAGGAACCTCTAGCTAGCCGACTCACTATAGGGATAATCGCCCTGAGCAAAGACC” to “CTCGAGGATATCAAGATCTGGCCTCGGCATTTTATGCGGAACCTCTAGCTAGCCGACTCACTATAGGGATAATCGCCCTGAGCAAAGACC”, the binding signal rises from 0.721 ± 0.101 log2FC to 2.23 ± 0.0779 log2FC.

First: CTCGAGGATATCAAGATCTGGCCTCGGCATTTTATTGGGAACCTCTAGCTAGCCGACTCACTATAGGGATAATCGCCCTGAGCAAAGACC
Second: CTCGAGGATATCAAGATCTGGCCTCGGCATTTTAGACGGAACCTCTAGCTAGCCGACTCACTATAGGGATAATCGCCCTGAGCAAAGACC
The binding signal of the first is higher: 3.32 ± 0.0805 log2FC for the first, -0.141 ± 0.116 log2FC for the second.

Work on “CTCGAGGATATCAAGATCTGGCCTCGGCAGAGTAAAAGGAACCTCTAGCTAGCCGACTCACTATAGGGATAATCGCCCTGAGCAAAGACC” yielded a binding signal of 0.253 ± 0.1 log2FC.
